Hit rate of the full screen: of about 2,200 compounds, about 530 (24%) were called active.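 The calls were made as follows: active = inhibition above a set limit at one or more concentrations of the dose series; inactive = inhibition under that limit at every dose.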 Only a sample is shown. Measured potencies and affinities stand elsewhere.

The results in this text go back to PubChem BioAssay AID2401 (Southern Research Specialized Biocontainment Screening …, 2010).

A short description of this assay: S. Typhimurium nonspecific reporter signal inhibition – Salmonella Typhimurium, GFP fluorescence, counter-screen for PhoP regulon inhibitor project, dose response (AID 2401).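 Also: S. typhimurium with Mg-insensitive nmpC-GFP reporter grown at 10 µM Mg2+; drop in reporter fluorescence reflects general culture growth inhibition.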 Particulars: 4 h; series mostly up to 150 µM. Background: Counterscreens check selectivity or assay interference.
Turning to `COC(=O)c1ccccc1Oc1cnc2ccccc2n1`, the result was inactive.
On to `Brc1ccc(NC2=Nc3ccccc3CC2)cc1`, for which the compound was classed as inactive.
`COc1ccc(N(CC(=O)Nc2ccccc2SC)S(C)(=O)=O)cc1OC`: the compound was called inactive.
With `Cc1ccccc1CS(=O)(=O)c1snnc1C`, the result was inactive.
With `CC(=O)Nc1ccc(NS(=O)(=O)c2ccc3c(c2)n(C)c(=O)n3C)cc1` the entry was “inactive”; with `CCOc1ccc(-c2nnc(SCc3nnc(-c4ccccc4)o3)n2-c2ccccc2F)cc1`, “inactive”; with `COc1ccc(/C=C/C(=O)NCCc2nc3ccccc3[nH]2)cc1`, “inactive”.
With `CCOc1cc(/C=C2/NC(=O)N(CC(=O)Nc3cccc(C)c3)C2=O)ccc1OC`, the compound was called inactive.
In the case of `O=C(c1cccnc1Nc1ccc2c(c1)CCC2)N1CCOCC1`, the result was inactive.
Under `Cc1cc(C)cc(NC(=O)CSc2nc3c(c(=O)[nH]2)CN(Cc2ccc(F)cc2)CC3)c1` stands “inactive”; under `O=C(c1cc2ncc(Br)cn2n1)N1CCOCC1`, “inactive”.
As to `O=[N+]([O-])c1ccccc1CNc1ccc(F)c(Cl)c1`, the compound was called inactive.
With `Nc1nnc(SCCOc2ccc(Br)cc2)s1` the entry was “inactive”; with `O=S(=O)(NCc1ccccc1)c1cccc(S(=O)(=O)N2CCOCC2)c1`, “inactive”.
Consider `COc1ccc(Cl)cc1Nc1nc(-c2sc(NC(=O)c3ccco3)nc2C)cs1`, for which the compound was called inactive.
`O=C(/C=C/c1ccccc1)N1CCN(c2c(Cl)cccc2[N+](=O)[O-])CC1`: the call was inactive.
Turning to `CCCCOC(=O)CCNc1n[nH]c(=O)[nH]c1=O`, the outcome was inactive.
With `CN1CCN(S(=O)(=O)c2ccc(N)cc2)CC1`, the call was inactive.
For `O=C(NCc1ccccn1)Nc1cccc(Cl)c1`, the compound was classed as inactive.
In the case of `Cn1c(N)c(C(=O)COC(=O)C2CCCCC2)c(=O)n(C)c1=O`, the compound was classed as inactive.
As to `CC(C)CNC(=O)c1ccc(COc2ccc(Cl)cc2Cl)o1`, the outcome was inactive.
With `C#CCOc1ccc(Cl)cc1/C=N/O`, the call was inactive.
With `CCCCN(C(=O)NC(=O)Nc1nc2ccc(OC)cc2s1)S(C)(=O)=O`, the result was inactive.
`Cc1ccc2nc(SCC(=O)c3c(C)[nH]c4ccccc34)[nH]c2c1`: the call was inactive.
Turning to `CN(CCO)Cc1csc2ccc(Br)cc12`, the call was inactive.
As for `CCNC(=O)NC1(C(=O)Nc2ccc3c(c2)OCCO3)CCCCC1`, the call was inactive.
With `CC1=CC(C)(C)n2c(O)c(C3=NC(=S)NC3=O)c3cc(OC(=O)c4cccc5ccccc45)cc1c32`, the compound was classed as inactive.
Take `CCOC(=O)C1CCCN(S(=O)(=O)c2ccc(Br)c(OC)c2)C1` (configuration not stated): the compound was classed as inactive.
Under `O=C(CCc1ccccc1)Nc1nc2ccc(S(=O)(=O)N3CCOCC3)cc2s1` stands “inactive”; under `O=C(c1ccc2nc(N3CCOCC3)sc2c1)N1CCC(Cc2ccccc2)CC1`, “inactive”; under `CN1CCN(S(=O)(=O)c2ccc(-c3ccccc3)cc2)CC1`, “inactive”.
Under `CCC1C2CN(C(C)=O)CC=C2C(C#N)=C(N)C1(C#N)C#N` (configuration not stated) stands “inactive”; under `CN(C)CCNc1nc(-c2ccccc2)nnc1C(F)(F)F`, “inactive”; under `Cc1cc(NCCN2CCOCC2)n2ncc(-c3ccccc3)c2n1`, “inactive”.
With `Nc1c(-c2ccccc2Cl)cnn1-c1cccc([N+](=O)[O-])c1`, the compound was classed as inactive.
Regarding `N#Cc1ccc(C(c2nnnn2CCc2ccccc2)N2CCCCCC2)cc1` (configuration not stated), the outcome was inactive.
Consider `NC(=O)c1ccccc1NC(=O)/C=C/C(=O)O`, for which the result was inactive.
Consider `O=C(Cc1cccs1)Nc1nc2c(s1)CCCC2`, for which the outcome was inactive.
Regarding `COc1ccc([N+](=O)[O-])cc1N(CC(O)Cn1nnc2ccccc21)S(=O)(=O)c1ccc(C)cc1` (configuration not stated), the compound was classed as inactive.
Regarding `O=C(O)/C=C/C(=O)Nc1cccc(C(F)(F)F)c1`, the result was inactive.
With `Cc1cccc(NC(=O)c2ccc(Cn3cc(C(F)(F)F)ccc3=O)cc2)c1` the entry was “inactive”; with `NS(=O)(=O)c1ccc(Nc2nc(-c3ccc(O)cc3)cs2)cc1`, “inactive”.
On to `COCc1cc(C)nc(N2CCc3ccccc32)c1C#N`, for which the compound was called inactive.
Under `O=C(CSc1nnc(Cc2ccccc2)o1)NCCc1ccccc1` stands “inactive”; under `CCn1c(=N)n(CC(O)c2ccccc2)c2ccccc21` (configuration not stated), “inactive”; under `Cc1ccccc1OCCCCCn1ccnc1`, “inactive”.
With `COc1ccc(C(=O)NCCC2=CCCCC2)cc1OC` the entry was “inactive”.
On to `C1=C(CCNc2ncnc3c2[nH]c2ccccc23)CCCC1`, for which the compound was classed as inactive.
Take `Cc1nc2ccccc2c(=O)n1/N=C/c1ccc(N(C)C)cc1`: the compound was classed as inactive.
With `COc1cccc(Nc2nc(-c3sc(NC(=O)c4ccco4)nc3C)cs2)c1` the entry was “inactive”; with `O=C(NCCNS(=O)(=O)c1cccc(C(F)(F)F)c1)c1cc(OCC(F)(F)F)ccc1OCC(F)(F)F`, “inactive”.
With `CCOC(=O)C1CCCN(C(=O)Cc2ccc(Cl)cc2)C1` (configuration not stated), the outcome was inactive.
With `NC(=NCc1ccc2c(c1)OCO2)NC(=O)c1ccccc1` the entry was “inactive”; with `COc1ccc(-c2nc3ncccc3n2O)cc1`, “inactive”; with `O=C(CSc1nccc(=O)[nH]1)N1c2ccccc2CCc2ccccc21`, “inactive”.
In the case of `O=C(CSC1CC(=O)N(CCc2ccccc2)C1=O)Nc1cccc(Cl)c1` (configuration not stated), the outcome was inactive.
As for `COc1ccc(NC2=NC3(CCCCC3)N=C(N)N2)cc1`, the compound was called inactive.
As to `CC(C)c1ccc(NC(=O)Nc2cc3sccc3n2C)cc1`, the call was inactive.
As to `CCOC(=O)C1CCCN(C(=O)c2sc3nc(C)nc(N4CCOCC4)c3c2C)C1` (configuration not stated), the outcome was inactive.
Regarding `CCn1c(Cc2ccccc2)nnc1SCC(=O)Nc1nc(C)c(C)s1`, the outcome was inactive.
As for `OC1(c2cccc(C(F)(F)F)c2)CCN(c2ncnc3c2[nH]c2ccccc23)CC1`, the compound was classed as inactive.
For `Cc1ccc(Oc2nnc(-c3ccccc3)c3ccccc23)cc1`, the outcome was inactive.
`NC(=O)c1oc2ccccc2c1NC(=O)CN1CCCCC1`: the result was inactive.
With `O=C(CN1CCCc2ccccc21)N/N=C/c1c(O)ccc2ccccc12` the entry was “inactive”; with `Nc1ccc(S(=O)(=O)Nc2ccc(Cl)nn2)cc1`, “inactive”.
Turning to `O=C(Nc1cccc(-c2cn3cccnc3n2)c1)c1ccco1`, the call was inactive.
Turning to `CCOCCCNC(=S)Nc1cc(C)cc(C)c1`, the compound was called inactive.
Take `O=C(CCNS(=O)(=O)c1cccc2nsnc12)Nc1ccc2c(c1)OCCO2`: the call was inactive.
As to `Cc1cc(C(C)c2ccccc2)c(O)c(CN2CCOCC2)c1C` (configuration not stated), the compound was called inactive.
With `c1cncc(-c2nc(N3CCOCC3)c3ccccc3n2)c1` the entry was “inactive”; with `c1ccc(COc2cccc(CN3CCN(c4ccccn4)CC3)c2)cc1`, “inactive”.
Under `O=c1[nH]c(CN2CCCCC2)nc2ccccc12` stands “inactive”.
`CC1(C)CC(=O)C(/C=N/c2ncccc2C(=O)O)=C(O)C1`: the call was inactive.
In the case of `CCOC(=O)c1ccc(NC(=O)Nc2cc(C)on2)cc1`, the call was inactive.
As to `COc1ccc(NC2=NC(=S)N(c3cccc(C)c3)C23CCCCC3)cc1`, the result was inactive.
Regarding `CN(C)c1ccc(Nc2nc(-c3cccnc3)cs2)cc1`, the outcome was inactive.
Take `CCC(CC)NC(=O)COC(=O)c1ccc(OCC(=O)Nc2ccccc2OC)c(OC)c1`: the outcome was inactive.
`O=C(O)C1CCCN1S(=O)(=O)c1ccc2[nH]c(=O)c(=O)[nH]c2c1` (configuration not stated): the outcome was inactive.
Regarding `N=c1n(Cc2ccc(Cl)cc2)c2ccccc2n1CC(O)c1ccco1` (configuration not stated), the compound was classed as inactive.
With `N=c1n(CCO)c2ccccc2n1Cc1ccc(Cl)cc1`, the compound was classed as inactive.
With `N#CCC1c2ccccc2CCN1C(=O)Nc1ccc(Cl)cc1` (configuration not stated), the compound was called inactive.
With `N/C(=N\c1nc2ccccc2o1)NC(=O)c1ccccc1F`, the compound was called inactive.
`Cn1c(-c2ccc(N)cc2)nc2ccccc21`: the result was inactive.
On to `CCCCCOc1ccc(NC(=O)C(=O)NCCC2=CCCCC2)cc1`, for which the compound was called inactive.
In the case of `CN1/C(=C/C2CC(=O)N(c3cccc4ccccc34)C2=O)C(C)(C)c2ccccc21` (configuration not stated), the result was inactive.
For `CN1/C(=C\C=N\NC(=O)c2ccccc2Br)C(C)(C)c2ccccc21`, the compound was classed as inactive.
Turning to `C=CCNC(=O)c1ccc(N(C)S(=O)(=O)c2ccc(OC)cc2)cc1`, the call was inactive.
Consider `CC(=O)Nc1nc(-c2ccc(Cl)cc2)nc(C)c1C(C)=O`, for which the compound was classed as inactive.
As for `COC(=O)c1ccccc1NC(=O)NCc1ccc2c(c1)OCO2`, the compound was classed as inactive.
With `c1ccc(-c2cnn3nnnc3n2)cc1` the entry was “inactive”; with `O=C(NCc1cccs1)Nc1cccs1`, “inactive”.
In the case of `CSc1nnc2c3c4c(sc3nc(-n3nc(C)cc3C)n12)COC(C)(C)C4`, the call was inactive.
On to `CC(C)Cn1cnc2sc3c(c2c1=N)CCCC3`, for which the compound was classed as inactive.
As to `Cn1c(NCc2cc(Br)ccc2O)nc2ccccc21`, the compound was called inactive.
Regarding `COc1cc(/C=C2/SC(=S)N(CC(=O)Nc3cccnc3)C2=O)cc(OC)c1OC`, the outcome was inactive.
In the case of `CC1Cc2ccccc2N1C(=O)COC(=O)c1ccc(S(=O)(=O)N(C)C)cc1` (configuration not stated), the outcome was inactive.
Regarding `O=C(NC1CCCCC1)C(c1ccncc1)N(CC1CCCO1)C(=O)C(F)(F)F` (configuration not stated), the compound was called inactive.
`CCn1nnc(-c2ccccc2NC(=O)c2ccc(-n3cnnn3)cc2)n1`: the call was inactive.
As to `Clc1ccc(OCCCn2ccnc2)c(Br)c1`, the compound was called inactive.
Under `CC(C)NCCCOc1ccc(Cl)cc1Br` stands “inactive”; under `O=C(COc1ccc(Br)cc1Cl)NC(=O)NCc1ccccc1`, “inactive”.
Under `CCCCNCCCOc1cccc(Cl)c1Cl` stands “inactive”.
Turning to `Clc1cc(Br)ccc1OCCn1ccnc1`, the compound was called inactive.
Turning to `c1ccc(COc2ccccc2CNCc2cccnc2)cc1`, the outcome was inactive.
As to `CCN(Cc1ccccc1)C(=O)CN1C(=S)NC(C)(C)CC1C` (configuration not stated), the outcome was inactive.
Turning to `CCOC(=O)Nc1ccc(C)cc1C`, the result was inactive.
With `COC(=O)c1[nH]c2ccc(C)cc2c1NC(=O)Nc1ccc(OC)cc1`, the compound was classed as inactive.
`O=C(/C=C/c1cccs1)N1CCN(Cc2ccc3c(c2)OCO3)CC1`: the compound was classed as inactive.
In the case of `O=C(Nc1cccc2ccccc12)c1ccc(Cn2cc(Cl)cn2)cc1`, the call was inactive.
Regarding `NC(=O)c1cnn(Cc2ccc(Cl)cc2)c1N`, the call was inactive.
Regarding `CN(C)c1ccnc(Oc2ccc(F)cc2)c1C#N`, the compound was classed as inactive.
Under `COc1ccc(CN=C2Nc3ccccc3CS2)cc1` stands “inactive”; under `Fc1ccc(-c2n[nH]c(=S)n2/N=C/c2c[nH]c3ccccc23)cc1`, “inactive”.
Turning to `CCCCn1c(/N=C/c2c[nH]c3ccccc23)nc2ccccc21`, the outcome was inactive.
In the case of `O=C(N/N=C/c1cn(-c2ccccc2)nc1-c1ccc(F)cc1)c1ccc2c(c1)OCO2`, the result was inactive.
With `Cc1cc(=O)[nH]c(N/N=C/c2c[nH]c3ccccc23)n1` the entry was “inactive”; with `Cc1c(NS(=O)(=O)c2ccccc2)c(=O)n(-c2ccccc2)n1C`, “inactive”.
